“And” between values parts separate entries of the source, which are not always exact repeats. Identical values can stand only once. Among all 5,500 compounds or so, about 2,000 (36%) were called active. Another 18% or so got no clear call; they are omitted. No stated cut-off is given here; in the data, active means normalized growth mostly below about 0.91 (no sharp cut-off); inconclusive means no clear call, values can overlap the other calls; inactive means mostly above about 0.92. The list shows a part of the results.
Assay: chemical genetic growth profiling, strain panel (AID 1159580);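 further: tested at 20 µM; growth read once vehicle control cultures reached saturation at 30 °C; 1 = growth at the plate median or of vehicle wells; lower values mean less growth of the strain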
Settings: S. cerevisiae deletion strains, growth OD

Measured: normalized growth

CN1CCN(C2=Nc3ccccc3Oc3ccc(Cl)cc32)CC1
inactive: locus YAL013W, strain DEP1, hits give low values 0.995 and 0.98 | locus YAL021C, strain ccr4, hits give low values 0.981 | locus YAL026C, strain drs2, hits give low values 0.984 | locus YAL030W, strain snc1, hits give low values 1 | locus YAL040C, strain CLN3, hits give low values 0.979 | locus YBL061C, strain skt5, hits give low values 0.982 | locus YBR009C, strain hhf1, hits give low values 1.01 | locus YBR021W, strain FUR4, hits give low values 1.01 | locus YBR023C, strain chs3, hits give low values 1 | locus YBR171W, strain sec66, hits give low values 0.964 | locus YBR229C, strain ROT2, hits give low values 0.953 | locus YBR231C, strain swc5, hits give low values 0.988 | locus YBR279W, strain paf1, hits give low values 0.987 | locus YCL011C, strain gbp2, hits give low values 0.978 | locus YCL016C, strain dcc1, hits give low values 1 | locus YCL029C, strain bik1, hits give low values 0.994 | locus YCL061C, strain MRC1 (second series), hits give low values 0.992 | locus YCL061C, strain MRC1, hits give low values 0.989 | locus YCL069W, strain vba3, hits give low values 0.999 | locus YCR088W, strain abp1, hits give low values 0.993 | locus YDL005C, strain med2, hits give low values 0.972 | locus YDL035C, strain GPR1, hits give low values 0.988 | locus YDL040C, strain nat1, hits give low values 0.97 | locus YDL074C, strain BRE1, hits give low values 0.997 | locus YDL101C, strain DUN1, hits give low values 0.989 | locus YDL134C, strain PPH21, hits give low values 0.979 | locus YDL185W, strain tfp1, hits give low values 0.992 | locus YDL192W, strain arf1, hits give low values 0.991 | locus YDR001C, strain nth1, hits give low values 0.967 | locus YDR069C, strain doa4, hits give low values 0.969 | locus YDR101C, strain arx1, hits give low values 0.994 | locus YDR137W, strain rgp1, hits give low values 1.01 | locus YDR150W, strain NUM1, hits give low values 0.991 and 1.02 | locus YDR159W, strain sac3, hits give low values 0.972 | locus YDR162C, strain NBP2, hits give low values 1.01 | locus YDR195W, strain ref2 0.948 | locus YDR297W, strain sur2, hits give low values 0.99 | locus YDR318W, strain mcm21, hits give low values 0.977 | locus YDR334W, strain swr1, hits give low values 0.947 | locus YDR335W, strain msn5, hits give low values 0.982 | locus YDR363W, strain ESC2, hits give low values 0.928 | locus YDR388W, hits give low values 0.994 | locus YDR392W, strain spt3, hits give low values 1.05 | locus YDR502C, strain sam2, hits give low values 0.986 | locus YEL003W, strain gim4, hits give low values 0.976 | locus YEL037C, strain rad23, hits give low values 0.998 | locus YEL061C, strain CIN8 (second series), hits give low values 0.97 | locus YEL061C, strain CIN8, hits give low values 0.997 | locus YER002W, strain NOP16, hits give low values 0.974 | locus YER015W, strain faa2, hits give low values 0.996 | locus YER016W, strain bim1, hits give low values 1 | locus YER110C, hits give low values 0.985 | locus YER111C, strain swi4, hits give low values 0.998 | locus YER155C, strain BEM2 (second series), hits give low values 0.985 | locus YER155C, strain BEM2, hits give low values 0.996 | locus YER167W, strain BCK2, hits give low values 0.988 | locus YFR010W, strain ubp6, hits give low values 1.01 | locus YGL078C, strain dbp3, hits give low values 1 | locus YGL086W, strain mad1, hits give low values 0.974 | locus YGL167C, strain pmr1, hits give low values 0.984 | locus YGL173C, strain kem1, hits give low values 1.01 | locus YGL227W, strain vid30, hits give low values 0.956 | locus YGL240W, strain doc1, hits give low values 1.02 | locus YGL248W, strain PDE1, hits give low values 0.963 | locus YGL253W, strain hxk2, hits give low values 0.982 | locus YGR078C, strain PAC10, hits give low values 1.02 and 0.994 | locus YGR135W, strain pre9, hits give low values 0.981 | locus YGR229C, strain SMI1, hits give low values 0.983 | locus YGR252W, strain gcn5, hits give low values 0.956 | locus YHR013C, strain ard1, hits give low values 0.974 | locus YHR027C, strain rpn1, hits give low values 0.966 | locus YHR030C, strain SLT2, hits give low values 0.987 and 1.04 | locus YHR079C, strain IRE1 (second series), hits give low values 0.99 | locus YHR079C, strain IRE1, hits give low values 1.06 | locus YHR094C, strain hxt1, hits give low values 0.991 | locus YHR129C, strain ARP1, hits give low values 0.991 | locus YHR142W, strain chs7, hits give low values 0.956 | locus YHR200W, strain rpn10, hits give low values 0.987 | locus YIL066C, strain RNR3, hits give low values 0.971 | locus YIL073C, strain SPO22, hits give low values 0.989 | locus YIL125W, strain kgd1, hits give low values 0.992 | locus YIR030C, strain dcg1, hits give low values 0.991 | locus YJL092W, strain hpr5, hits give low values 0.978 | locus YJL095W, strain BCK1 (second series), hits give low values 0.964 | locus YJL095W, strain BCK1, hits give low values 0.981 and 1.03 | locus YJL115W, strain asf1, hits give low values 0.926 | locus YJL129C, strain trk1, hits give low values 0.971 | locus YJL134W, strain LCB3, hits give low values 0.992 | locus YJL154C, strain vps35, hits give low values 0.97 | locus YJL164C, strain tpk1, hits give low values 0.998 | locus YJL166W, strain qcr8, hits give low values 0.975 | locus YJL168C, strain set2, hits give low values 0.991 | locus YJL187C, strain SWE1 (second series), hits give low values 0.983 | locus YJL187C, strain SWE1, hits give low values 0.99 | locus YJR043C, strain POL32, hits give low values 1.01 | locus YJR066W, strain TOR1, hits give low values 0.931
